Among the data in PubChem BioAssay (EPA / NIEHS) are outcome and AC50 values, retold here.

Where “and” joins values, the source holds several entries; their conditions need not be identical. Equal values may be shown once. Where a structure was tested more than once in an assay, its records may differ in their call. Calls of active or inactive are those of the source. How the source made its calls: active means hit-call score of the fitted dose curve at least 0.9, where 1 is the maximum; inactive means score below 0.9.

Read-out in this assay: Matrix Metallopeptidase 1 (MMP1), MMP1 (gene 4312)
Kind of assay: BSK_BF4T_MMP1: BioMAP Diversity Plus: BF4T Assay for Matrix Metallopeptidase 1 (MMP1) Biomarker Activity (AID 2284270). As to conditions: primary human bronchial epithelial cells with fibroblasts. As to the method:
BSK_BF4T is a cell-based, multiplexed-readout assay that uses bronchial epithelial cells and dermal fibroblasts, a human vascular primary cell, with measurements taken at 24 hours after chemical dosing in a microplate: 96-well plate.BSK_BF4T_MMP1 is an assay component measured in the BSK_BF4T assay. It measures MMP-1 antibody related to regulation of gene expression using ELISA technology.Data from the assay component BSK_BF4T_MMP1 was analyzed at the endpoint, BSK_BF4T_MMP1, in the positive analysis fitting direction relative to DMSO as the negative control and baseline of activity. Using a type of binding reporter, gain or loss-of-signal activity can be used to understand protein changes. To generalize the intended target to other relatable targets, this assay endpoint is annotated to the 'protease' intended target family, where the subfamily is 'matrix metalloproteinase'.
The levels of cell surface (or secreted, indicated by the prefix "s") biomarker endpoints were measured by ELISA. Overt cytotoxicity to cells in confluent adherent cultures (all systems other than the BT system) was assessed by measuring total protein levels using sulforhodamine B (SRB) staining in parallel cultures at the time of biomarker measurements, indicated as SRB endpoints. For proliferation assays for adherent cell types, individual cell types are cultured at sub-confluence and relative cell numbers quantified by SRB staining at time points optimized for each system (48 h: 3C and CASM3C systems; 72 h: BT and HDF3CGF systems; 96 h: SAg system). SRB was performed by staining cells with 0.1% SRB after fixation with 10% TCA and reading wells at 560 nm.Viability and proliferation of PBMC (T cells) was quantified by Alamar Blue reduction for the SAg and BT systems. For PBMC viability (referred to as PBMC Cytotoxicity within the assay endpoint names), cells were plated (75,000/well in a 96-well plate) and then chemical samples added for 1 h before addition of activators, SEB and TSST-1 (20 ng/mL final concentration each). Cells were incubated for 90 h. Then, Alamar Blue (20 uL/well) (Invitrogen, Cat DAL1100) was added for 6 h, and the plates were read with a fluorescence microplate reader at 546/580 nm (excitation/emission). For PBMC proliferation, cells were plated and activated as above but incubated for only 16 h prior to addition of Alamar Blue. Plates were read after 6 h.
As for `C=CC(=O)OCC(F)(F)C(F)(F)C(F)(F)C(F)(F)C(F)(F)C(F)(F)C(F)(F)F`, the outcome was inactive.

As for `C=C(C)C(=O)OCCC(F)(F)C(F)(F)C(F)(F)C(F)(F)C(F)(C(F)(F)F)C(F)(F)F`, the result was inactive.

Turning to `FC(F)(F)C(F)(F)CNCC(F)(F)C(F)(F)F`, the outcome was inactive. Still for that read-out and setting: with `O=S(=O)(OCCOC(F)(F)F)C(F)(F)F` the entry was “inactive”. On the same count and under the same terms, as for `Cc1ccc(S(=O)(=O)OCC(F)(F)C(F)(F)C(F)(F)C(F)(F)C(F)(F)C(F)F)cc1`, the entry is “inactive”. On the same count and under the same terms, as for `OCCCC(F)(F)C(F)(F)C(F)(F)F`, the entry is “inactive”; as for `O=C(O)C(F)(F)C(F)(F)C(F)(F)C(F)(F)C(F)(F)C(F)(F)C(F)(F)C(F)(F)C(F)(F)C(F)(F)C(F)(F)C(F)(F)F`, “inactive”; as for `OCC(F)(F)C(F)(F)C(F)(F)C(F)F`, “inactive”. `CCO[Si](CCC(F)(F)C(F)(F)C(F)(F)C(F)(F)C(F)(F)C(F)(F)F)(OCC)OCC`: the outcome was inactive. The same measure, in the same setting: as for `O=C(O)C(F)(F)C(F)(F)C(F)(F)F`, the entry is “inactive”; as for `C=C(C)C(=O)OCC(F)(F)C(F)(F)C(F)(F)C(F)(F)C(F)(F)C(F)(F)C(F)(F)F`, “inactive”. Take `FC1CC(F)(F)C(F)(F)C1(F)F` (stereo not given): the outcome was inactive. Same read-out and setting: with `COC(=O)CCC(F)(F)C(F)(F)C(F)(F)C(F)(F)F` the entry was “inactive”; with `O=C(O)C(F)(F)C(F)(F)C(F)F`, “inactive”. The same measure, in the same setting: with `O=C(O)C(F)(F)C(F)(F)C(F)(F)C(F)(F)F` the entry was “inactive”; with `O=C(O)C(F)(F)C(F)(F)C(F)(F)C(F)(F)C(F)(F)C(F)(F)C(F)(F)C(F)(F)C(F)(F)C(F)(F)C(F)(F)C(F)(F)C(F)(F)F`, “inactive”; with `FC(F)(F)C(F)(F)C(F)(F)C(F)(F)C(F)(F)CCI`, “inactive”.

With `OCC(F)(F)C(F)(F)C(F)(F)F`, the result was inactive. Same read-out and setting: as for `C=C(C)C(=O)OCC(F)(F)C(F)(F)C(F)(F)F`, the entry is “inactive”. Same read-out and setting: as for `N=C(N)C(F)(F)C(F)(F)C(F)(F)C(F)(F)C(F)(F)C(F)(F)C(F)(F)F`, the entry is “inactive”. Regarding `O=C(O)C(F)(F)C(F)(F)C(F)(F)C(F)(F)C(F)(F)C(F)(F)C(F)(F)C(F)(F)C(F)(F)C(F)F`, the AC50 was 49.7 µM (active) and the outcome was inactive. Turning to `FC(F)(Br)C(F)(F)C(F)(F)C(F)(F)C(F)(F)C(F)(F)Br`, the result was inactive. With `O=C(Cl)C(F)(F)C(F)(F)C(F)(F)C(F)(F)C(F)(F)C(F)(F)C(F)(F)C(F)(F)F`, the AC50 is 55.2 µM (active) and the outcome was inactive. For the compound `C=CC(F)(F)C(F)(F)C(F)(F)C(F)(F)C(F)(F)C(F)(F)C(F)(F)C(F)(F)F`, the outcome was inactive. With `FC(F)(F)C(F)(F)C(F)(F)N(C(F)(F)C(F)(F)C(F)(F)F)C(F)(F)C(F)(F)C(F)(F)F`, the outcome was inactive. The same measure, in the same setting: as for `O=C(CC(=O)C(F)(F)C(F)(F)F)C(F)(F)F`, the entry is “inactive”; as for `C=CC(F)(F)C(F)(F)C(F)(F)C(F)(F)C(F)(F)C(F)(F)C(F)(F)C(F)(F)C=C`, “inactive”; as for `C=CC(=O)OCC(F)(F)C(F)(F)C(F)(F)C(F)(F)COC(=O)C=C`, “inactive”. For the compound `O=C(O)C(F)(F)C(F)(F)F`, the result was inactive. Still for that read-out and setting: with `FC(F)(F)C(F)(F)C(F)(F)C(F)(F)C(F)(F)C(F)(F)C(F)(F)C(F)(F)F` the entry was “inactive”. On the same count and under the same terms, with `OCC(F)(F)C(F)(F)C(F)(F)C(F)(F)C(F)(F)C(F)(F)F` the entry was “inactive”. For `FC(F)(I)C(F)(F)C(F)(F)C(F)(F)I`, the AC50 was 51.2 µM (active) and 48.6 µM (active) and 50.2 µM (active). Take `FC(F)(F)C(F)(F)C(F)(F)C(F)(F)C(F)(F)C(F)(F)CC1CO1` (stereo not given): the outcome was inactive. With `FC(F)(F)C(F)(F)C(F)(F)C(F)(F)CCI`, the outcome was inactive. Same read-out and setting: as for `O=C(O)C=C(C(F)(F)F)C(F)(F)F`, the entry is “inactive”.

On to `OCCCC(F)(F)C(F)(F)C(F)(F)C(F)(F)C(F)(F)C(F)(F)C(F)(F)F`, for which the outcome was inactive and the concentration at half-maximal activity (AC50) was 46.8 µM (active).

Regarding `O=C(O)C(F)(F)C(F)(F)C(F)(F)C(F)(F)C(F)(F)C(F)(F)C(F)(F)C(F)(F)Cl`, the half-maximal activity concentration (AC50) is 48.7 µM (active) and 55 µM (active).

The term AC50 denotes the midpoint of the concentration-response curve, whichever way the signal moves.
